The whole screen tested about 310,000 compounds, of which about 11,000 (3.5%) were called active. Another 4% or so got no clear call; they are omitted. The calls are words filed in the database; no cut-off is given here. The entries come from a sample that favours actives as a whole.
biological target: T1, 4'-phosphopantetheinyl transferase ffp (Bacillus subtilis) (UniProt Q9F4F7); test: qHTS Assay for Inhibitors of Bacillus subtilis Sfp phosphopantetheinyl transferase (PPTase).; assay type: functional
T1 sequence (whole entry): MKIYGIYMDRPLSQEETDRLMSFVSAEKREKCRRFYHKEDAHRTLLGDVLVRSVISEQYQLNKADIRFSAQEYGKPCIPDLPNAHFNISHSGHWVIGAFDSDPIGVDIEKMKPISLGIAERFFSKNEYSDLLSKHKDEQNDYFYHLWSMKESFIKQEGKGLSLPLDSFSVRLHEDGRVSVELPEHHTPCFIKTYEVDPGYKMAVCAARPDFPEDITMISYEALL

Q: Which Potency does the source give for Cl[Te]1(Cl)OCCO1 here?
A: The Potency was 158 nM (active).
